# The campaign covered roughly 310,000 compounds. About 3,900 (1.3%) were called active.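 Rule for the calls: active = compounds whose thallium flux B-score, printed positive for inhibition, exceeds three library SD while starting fluorescence stays within three; inactive = the rest.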 The list comes from a sample in which actives are over-represented; it also holds similar structures and randomly drawn compounds.
# Molecular target: Potassium voltage-gated channel subfamily KQT member 1 (Homo sapiens) (UniProt P51787)
# Test: KCNQ1 potassium current blockers – cell-based, thallium flux, high-throughput, primary screen (AID 2642);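 note: channel opened by potassium depolarization with thallium stimulus after 20 min compound exposure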
# Settings: CHO-K1 KCNQ1, FluxOR thallium flux fluorescence, at 10 µM; active compounds read high
# Sequence of Potassium voltage-gated channel subfamily KQT member 1 (Homo sapiens) (P51787 whole entry, looked up): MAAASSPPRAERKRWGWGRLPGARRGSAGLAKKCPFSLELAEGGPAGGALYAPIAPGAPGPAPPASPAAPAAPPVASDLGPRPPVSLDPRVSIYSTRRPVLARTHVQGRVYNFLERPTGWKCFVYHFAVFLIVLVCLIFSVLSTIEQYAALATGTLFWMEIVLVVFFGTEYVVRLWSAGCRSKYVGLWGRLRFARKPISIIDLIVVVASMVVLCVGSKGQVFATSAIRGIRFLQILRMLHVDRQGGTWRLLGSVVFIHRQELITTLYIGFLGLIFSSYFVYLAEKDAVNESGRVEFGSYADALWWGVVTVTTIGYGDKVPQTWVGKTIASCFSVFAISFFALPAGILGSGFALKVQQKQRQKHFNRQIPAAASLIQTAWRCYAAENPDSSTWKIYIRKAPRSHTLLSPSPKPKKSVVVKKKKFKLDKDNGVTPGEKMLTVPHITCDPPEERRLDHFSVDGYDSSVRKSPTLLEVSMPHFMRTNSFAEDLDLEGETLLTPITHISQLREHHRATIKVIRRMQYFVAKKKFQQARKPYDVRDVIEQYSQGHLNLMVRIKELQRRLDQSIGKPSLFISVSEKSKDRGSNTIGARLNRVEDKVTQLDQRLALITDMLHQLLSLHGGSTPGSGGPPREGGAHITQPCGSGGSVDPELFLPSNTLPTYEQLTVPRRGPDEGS
row,SMILES,B-score
1,CCCN1CNC(=S)N(CCc2ccccc2)C1,inactive
2,COc1cc(CC(=O)Nc2nc(-c3ccc(F)c(F)c3)cs2)cc(OC)c1OC,inactive
3,S=C(NCCCc1ccccc1)Nc1ccc(Br)cc1,7 (active)
4,CCOC(=O)c1cnc(-n2nc(C)cc2C)nc1NNc1cc(C)nc(-c2ccccc2)n1,inactive
5,COCCN(C(=S)Nc1cccc(Cl)c1C)C(C)c1ccco1 (centres undefined),inactive
6,Cc1cc(C)c(NC(=S)N2CCCC2C(=O)O)c(C)c1 (centres undefined),inactive
7,COc1ccc(OCCNS(=O)(=O)Cc2ccccc2)cc1,inactive
8,Cn1nc(-c2ccccc2)c(CO)c1Sc1ccccc1,inactive
9,C=C(C)CNC(=O)c1ccc(OC2CCN(C(=O)COC)CC2)cc1,inactive
10,CCCCCCCCCCOC(=O)Cn1c(COc2ccc(C)cc2)[n+](C)c2ccccc21,inactive
11,NS(=O)(=O)c1ccc(NC(=S)Nc2ccc(Br)c(Cl)c2)cc1,8 (active)
12,Fc1ccccc1COc1cccc2cccnc12,inactive
13,COc1ccc(/C(=N\O)c2nccc3cc(OC)c(OC)cc23)cc1OC,inactive
14,CCOC(=O)c1cc2sccc2n1Cc1ccc(C#N)cc1,inactive
15,COCc1cc(C)n(CC(=O)NCC2CCCO2)c(=O)c1C#N (centres undefined),6 (active)
16,CCCCOC(=O)Nc1nnc(CC(=O)NCc2ccccc2)s1,inactive
17,CCc1nnc(NC(=O)CSc2nnc(COc3ccc(C#N)cc3)n2-c2ccccc2)s1,inactive
18,CN(C)/C=C(/C(=O)c1ccc(Cl)cc1)S(=O)(=O)c1ccccc1,inactive
19,O=C(Nc1ccccc1N1CCN(C(=O)c2ccccc2)CC1)c1ccco1,inactive
20,Cc1cc(=O)n2nc(N3CCCC(C(=O)NCc4ccc(Cl)cc4)C3)sc2n1 (centres undefined),inactive
21,COCCN1C2=C(COC(C)(C)C2)C(=S)NC1c1ccccc1 (centres undefined),inactive
22,O=C(Nc1nnc(-c2ccccc2)o1)c1cc(-c2cccs2)nc2ccccc12,inactive
23,O=C1CCCN1CCCNC(=S)Nc1ccc(F)c(Cl)c1,7 (active)
24,CCC1Sc2ccc(S(=O)(=O)CCC(=O)NCc3cccs3)cc2NC1=O (centres undefined),inactive
25,O=C(Nc1nnc(S(=O)(=O)N2CCOCC2)s1)c1cccc(Br)c1,inactive
26,O=C(NN1CCOCC1)c1cccc(F)c1,inactive
27,CC(C(=O)NCC1CCCCC1)N(C)Cc1cccc(Cl)c1 (centres undefined),8 (active)

row,SMILES,B-score
1,CCOC(=O)C1CCCN(C(=O)CN(c2ccc(OC)cc2)S(=O)(=O)c2c(C)noc2C)C1 (centres undefined),inactive
2,COc1cccc(OCC(O)CNC(=O)c2oc3c(C)c(C)ccc3c2C)c1 (centres undefined),inactive
3,CN(C)CCCN1C(=O)CSC1c1ccc([N+](=O)[O-])cc1 (centres undefined),inactive
4,CNC(=O)c1ccsc1NC(=O)c1ccc(S(=O)(=O)N2CCc3ccccc32)cc1,7 (active)
5,COc1ccc(OC)c(CCNC(=O)CCn2ccc3cc(S(=O)(=O)N4CCCC4)ccc32)c1,inactive
6,O=C(Nc1cccc(Cl)c1)Nc1ccccc1NS(=O)(=O)c1cccs1,14 (active)
7,CCOC(=O)c1ccc(NC(=O)Cn2cnc3cc(C)c(C)cc32)cc1,7 (active)
8,CC12CN(NC(=O)c3ccc(Cl)cc3)C3(C#N)CC1CCC23C (centres undefined),inactive
9,O=C(Nc1ccccc1)N1CCN(C(=O)Nc2ccccc2)CC1,inactive
10,O=C(Nc1sc2c(c1C(=O)O)CCC2)c1ccccc1F,inactive
11,COc1ccccc1C(c1nnnn1CC1CCCO1)N1CCN(c2ccccc2)CC1 (centres undefined),inactive
12,CCN(CC)CC(=O)Nc1sc2c(c1C(=O)c1ccccc1C)CCC2,8 (active)
13,CCCc1nn2c(=O)cc(CSCC(=O)Nc3cccc(C)c3)nc2s1,inactive
14,Cc1ccc(OCCCCc2c(C)n[nH]c2C)cc1,inactive
15,COc1ccc(CCNC(=O)C(=O)NCC2OCCN2S(=O)(=O)c2ccc(OC)c(C)c2)cc1 (centres undefined),inactive
16,CCCc1nc(NCc2ccc3c(c2)OCO3)c2nnn(Cc3ccccc3Cl)c2n1,inactive
17,CC(C)CC(=O)N1CCN(Cc2ccccc2Br)CC1,inactive
18,S=C(NCC1CCCO1)N1CCN(c2ccc(Cl)c(Cl)c2)CC1 (centres undefined),7 (active)
19,CCc1nc(N2CCN(C(C)=O)CC2)c2c3c(sc2n1)CCCC3,inactive
20,COc1ccc(-c2nn(-c3ccccc3)cc2C(=O)Nc2nc(CC(C)=O)ns2)cc1,inactive
21,Cc1ccc(C)c(N2CCN(S(=O)(=O)c3c(C)[nH]c(C)c3C(=O)N3CCCC3)CC2)c1,inactive
22,O=C1c2ccccc2C(=O)c2c1cccc2N1CCN(CCO)CC1,inactive
23,CC(=O)Oc1c(C(=O)c2nnc(C)o2)c(=O)n(Cc2ccccc2)c2ccccc12,inactive
24,CC(=O)c1ccc(-c2ccc(Cn3c(C)nc4cc(N)c(C)nc43)cc2)cc1,inactive
25,S=C(NCCc1ccccc1)Nc1ccccc1,inactive
26,O=C(Nc1ccc2ccccc2c1)Nc1ccc2snnc2c1,8 (active)
27,COc1ccc(N2CC(C(=O)N[C@@H](C)C(=O)N3CCCCC3)CC2=O)cc1 (some centres undefined),inactive

# — PubChem BioAssay AID2642 (Johns Hopkins Ion Channel Center, 2010)
